In test [1] the test system is Sodium/Iodide Symporter (NIS), SLC5A5 (gene 6528). Description: CPHEA_Stoker_NIS_Inhibition_RAIU: CPHEA's Radioactive Iodide Uptake (RAIU) Assay for Sodium/Iodide Symporter (NIS) Inhibition, Stoker and Laws Labs (AID 2283841). In a few lines: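 Test chemicals, six concentrations from 0.001 to 100uM in 0.5% DMSO, were co-incubated with carrier-free 125I (final 329pM) on hNIS-HEK293T-EPA monolayers in pH 7.4 HEPES-buffered HBSS. Plates stood 2 hours at room temperature, then were washed cold and counted.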

Test [2] is described as follows: CPHEA_Stoker_NIS_Cytotoxicity: Cytotoxicity Assessment for CPHEA's Radioactive Iodide Uptake (RAIU) Assay for Sodium/Iodide Symporter (NIS) Inhibition, Stoker and Laws Labs (AID 2283897).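 On AC50: active means loss of ATP signal versus DMSO meaning cytotoxicity.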 Put shortly:
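Viability in hNIS-HEK293T-EPA cells is scored as a drop in luciferase-detected ATP following 2-hour room-temperature exposure (0.001–100uM; triplicate wells, three cell passages), with DMSO as negative control.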

The target in test [3] is human Thyroid hormone Receptor beta (TRb), THRB (gene 7068) (UniProt P10828). As to the kind of experiment: ATG_hTRb_XSP2: Attagene TRANS-FACTORIAL Multi-Species (XSP2) HepG2 Assay for human Thyroid hormone Receptor beta (TRb) (AID 2283840).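 Further: actives raise reporter mRNA so potency reflects agonist-like gain of signal.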 Put shortly: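 Gain-of-signal reporter transcription, referenced to DMSO, was measured in transiently transfected HepG2 after 24 h exposure; labeled RT-PCR products were resolved by capillary electrophoresis. Assay medium included 3 nM 6-alpha-fluorotestosterone and 1.5 nM norgestrel.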

The nature of test [4]: CEETOX_H295R_11DCORT_noMTC: CeeTox H295R High-throughput Steroidogenesis Assay for 11-Deoxycortisol (11DCORT), maximum tolerated concentration (MTC) filtered results only (AID 2283911; active means hit-call score of the fitted dose curve at least 0.9, where 1 is the maximum; inactive means score below 0.9). The conditions noted are these: actives raise or lower the signal. In a few lines: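 Forskolin-primed (10 uM, 48 h) H295R adrenal cells are dosed for 48 h at 0.1% DMSO; medium 11-deoxycortisol is quantified by LC-MS/MS against a 7-point standard curve, with activity fitted in both directions versus DMSO.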

Test [5] in a line: CEETOX_H295R_OHPREG_noMTC: CeeTox H295R High-throughput Steroidogenesis Assay for OH-Pregnenolone (OHPREG), maximum tolerated concentration (MTC) filtered results only (AID 2283912; active means hit-call score of the fitted dose curve at least 0.9, where 1 is the maximum; inactive means score below 0.9). The conditions noted are these: actives raise or lower the signal. In a few lines:
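Steroidogenesis in H295R cells (OECD 456, modified): after 48 h forskolin priming and 48 h chemical treatment, secreted 17alpha-hydroxypregnenolone is measured by HPLC-MS/MS. Activity is fitted in both directions against DMSO; concentrations are not filtered by MTT-based MTC.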

A short description of test [6]: CEETOX_H295R_OHPROG_noMTC: CeeTox H295R High-throughput Steroidogenesis Assay for OH-Progesterone (OHPROG), maximum tolerated concentration (MTC) filtered results only (AID 2283914; active means hit-call score of the fitted dose curve at least 0.9, where 1 is the maximum; inactive means score below 0.9). Particulars: actives raise or lower the signal. Put shortly: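 Forskolin 10 uM, 48 h prestim → test cmpd in DMSO (0.1% final), 48 h → medium MTBE extraction → LC-MS/MS quant of 17alpha-OH-progesterone. Bidirectional fit vs DMSO; no MTT-based MTC filtering.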

Test [7] can be described thus: CEETOX_H295R_CORTISOL_noMTC: CeeTox H295R High-throughput Steroidogenesis Assay for Cortisol, maximum tolerated concentration (MTC) filtered results only (AID 2283916; active means hit-call score of the fitted dose curve at least 0.9, where 1 is the maximum; inactive means score below 0.9). Particulars: actives raise or lower the signal. The protocol: CEETOX_H295R is a cell-based, multiplexed-readout assay that uses H295R, a human adrenal gland cell line, with measurements taken at 48 hours after chemical dosing in a 96-well plate.CEETOX_H295R_CORTISOL_noMTC is one of 12 assay component(s) measured or calculated from the CEETOX_H295R assay (11 hormones and 1 viability assay). It is designed to make measurements of hormone induction, a form of inducible reporter, as detected with absorbance signals by HPLC-MS-MS technology. The concentrations for these components have not been pre-filtered for the maximum tolerated concentration (MTC) based on the MTT assay (_noMTC).Data from the assay component CEETOX_H295R_CORTISOL_noMTC was analyzed into 1 assay endpoint. This assay endpoint, CEETOX_H295R_CORTISOL_noMTC, was analyzed with bidirectional fitting relative to DMSO as the negative control and baseline of activity. […]
Cell culture and media preparation procedures were conducted in accordance with OECD Test No. 456 guidelines, with minor modifications. […] For steroid quantification, media samples were shipped to OpAns, LLC (Durham, NC) on dry ice, and samples were thawed to room temperature prior to liquid-liquid extraction. […] Steroid hormones were separated by HPLC, eluted using a reverse phase C18 gradient with electrospray positive ionization, followed by quantification by tandem mass spectrometry (MS/MS). […]

Test [8] in a line: CEETOX_H295R_CORTIC_noMTC: CeeTox H295R High-throughput Steroidogenesis Assay for Corticosterone (CORTIC), maximum tolerated concentration (MTC) filtered results only (AID 2283917; active means hit-call score of the fitted dose curve at least 0.9, where 1 is the maximum; inactive means score below 0.9). The conditions noted are these: actives raise or lower the signal. Put shortly:
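Following OECD 456 with minor changes, H295R cultures received 10 uM forskolin for 48 h, then test chemical at 0.1% DMSO for 48 h. Media steroids were extracted and measured by LC-MS/MS.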

Test [9] has as its target human Thyroid hormone Receptor alpha (TRa), THRA (gene 7067) (UniProt P10827). Description: ATG_hTRa_XSP2: Attagene TRANS-FACTORIAL Multi-Species (XSP2) HepG2 Assay for human Thyroid hormone Receptor alpha (TRa) (AID 2283838). Put shortly:
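HepG2 cells were transiently transfected with GAL4-UAS reporter units for chimeric human TRa-Gal4 and dosed for 24 hours, with 3 nM 6-alpha-fluorotestosterone and 1.5 nM norgestrel present. Reporter mRNA was quantified by RT-PCR, FAM labelling and capillary electrophoresis, with gain of signal fitted versus DMSO.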

Test [10] addresses frog Thyroid hormone Receptor alpha (TRa), thra-a (gene 397942) (UniProt P15204). Description: ATG_frTRa_XSP2: Attagene TRANS-FACTORIAL Multi-Species (XSP2) HepG2 Assay for frog Thyroid hormone Receptor alpha (TRa) (AID 2283839).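 On AC50: AC50 reflects induction of frog TRa-driven reporter mRNA above DMSO baseline.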 In a few lines:
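Chimeric frog TRα-GAL4 activity in human liver cells measures reporter transcript induction 24 h post-dose. Detection uses RT-PCR, HpaI-digested labelled products and fluorescence capillary electrophoresis; DMSO serves as negative control.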

SMILES strings stand for the structures. “And” between values parts separate entries of the source, which are not always exact repeats. Identical values can stand only once. Inconclusive results are not listed. A structure can be active in one record and inactive in another. The source made the active and inactive calls. How the source made its calls, unless noted: active means hit-call score of the fitted dose curve at least 0.9, where 1 is the maximum; inconclusive means response in the unintended direction; inactive means score below 0.9.

Drawing on PubChem BioAssay (EPA / NIEHS), this text covers AC50 and outcome for 28 compounds.

One may read the AC50 as the midpoint of the concentration-response curve, whichever way the signal moves.

human Thyroid hormone Receptor beta (TRb), THRB (gene 7068), sequence (P10828 whole entry, looked up): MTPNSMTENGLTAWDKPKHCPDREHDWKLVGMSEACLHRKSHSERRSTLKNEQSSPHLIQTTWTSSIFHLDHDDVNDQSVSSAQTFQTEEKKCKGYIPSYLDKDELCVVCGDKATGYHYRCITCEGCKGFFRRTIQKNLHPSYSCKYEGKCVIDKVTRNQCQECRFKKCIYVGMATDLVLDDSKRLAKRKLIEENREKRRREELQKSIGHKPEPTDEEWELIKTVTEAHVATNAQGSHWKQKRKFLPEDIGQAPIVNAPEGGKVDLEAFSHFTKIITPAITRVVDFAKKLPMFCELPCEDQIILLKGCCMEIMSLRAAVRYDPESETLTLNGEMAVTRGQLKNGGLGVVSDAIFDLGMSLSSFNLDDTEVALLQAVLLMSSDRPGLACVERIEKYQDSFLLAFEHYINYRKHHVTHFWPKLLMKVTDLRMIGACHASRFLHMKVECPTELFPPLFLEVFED
human Thyroid hormone Receptor alpha (TRa), THRA (gene 7067), sequence (P10827 whole entry, looked up, the tested form may be a part): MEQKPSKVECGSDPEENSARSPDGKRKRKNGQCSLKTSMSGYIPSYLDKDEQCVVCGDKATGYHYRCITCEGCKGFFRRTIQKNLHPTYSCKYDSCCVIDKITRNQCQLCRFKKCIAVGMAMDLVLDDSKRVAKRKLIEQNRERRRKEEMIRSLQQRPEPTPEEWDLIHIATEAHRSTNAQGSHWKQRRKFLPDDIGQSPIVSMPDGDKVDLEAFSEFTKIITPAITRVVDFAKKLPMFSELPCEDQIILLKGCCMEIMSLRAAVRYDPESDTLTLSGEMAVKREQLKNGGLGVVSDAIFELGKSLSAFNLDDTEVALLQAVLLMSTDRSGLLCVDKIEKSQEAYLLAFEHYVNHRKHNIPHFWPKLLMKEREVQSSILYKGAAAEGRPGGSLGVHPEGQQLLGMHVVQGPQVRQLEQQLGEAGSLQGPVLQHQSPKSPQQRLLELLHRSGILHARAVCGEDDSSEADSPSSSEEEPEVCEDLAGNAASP
frog Thyroid hormone Receptor alpha (TRa), thra-a (gene 397942), sequence (P15204 whole entry, looked up, the tested form may be a part): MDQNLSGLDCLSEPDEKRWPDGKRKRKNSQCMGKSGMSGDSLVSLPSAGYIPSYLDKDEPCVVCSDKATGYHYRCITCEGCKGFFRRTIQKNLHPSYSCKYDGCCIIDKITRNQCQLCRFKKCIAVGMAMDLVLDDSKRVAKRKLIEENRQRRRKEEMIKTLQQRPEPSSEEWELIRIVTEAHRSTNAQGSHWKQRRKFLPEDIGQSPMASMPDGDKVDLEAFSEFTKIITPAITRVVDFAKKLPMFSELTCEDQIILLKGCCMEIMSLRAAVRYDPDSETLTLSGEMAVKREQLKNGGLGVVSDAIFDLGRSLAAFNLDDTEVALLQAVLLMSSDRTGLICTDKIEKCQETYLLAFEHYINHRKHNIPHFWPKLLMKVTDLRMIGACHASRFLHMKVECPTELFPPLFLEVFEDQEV

Turning to `C#CCN1C(=O)COc2cc(F)c(N3C(=O)C4=C(CCCC4)C3=O)cc21`, the AC50 in [1] and in test [2] was 50 µM (active) throughout.

Consider `CC[C@H](C)[C@H]1O[C@]2(C=C[C@@H]1C)C[C@@H]1C[C@@H](C/C=C(\C)[C@@H](O[C@H]3C[C@H](OC)[C@@H](O[C@H]4C[C@H](OC)[C@@H](O)[C@H](C)O4)[C@H](C)O3)[C@@H](C)/C=C/C=C3\CO[C@@H]4[C@H](O)C(C)=C[C@@H](C(=O)O1)[C@]34O)O2` (tested in a mixture with another compound), for which the outcome in test [1] and in [2] was inactive.

With `O=C1c2ccccc2C(=O)N1SC(Cl)(Cl)Cl`, in test [1], the concentration at half-maximal activity (AC50) is 11.6 µM (active). The result in [2] was inactive.

Consider `C[C@H]1[C@H](c2ccc(Cl)cc2)SC(=O)N1C(=O)NC1CCCCC1`, for which the result in test [1] and in [2] was inactive.

As to `CCOCN(C(=O)CCl)c1c(C)cccc1CC`, the compound was called inactive in [3].

For `O=C(Nc1ccccc1)Nc1cnns1`, in [1], the result was inactive. Moreover, the concentration at half-maximal activity (AC50) was 35.2 µM (active) in test [4]; 14.3 µM (active) in test [5]; 37.8 µM (active) in test [6]; 41.7 µM (active) in [7]; 31.8 µM (active) in [8].

`Oc1ccc(Cl)cc1Cc1ccccc1`: the result in test [9] and in [3] was inactive. Besides, the half-maximal activity concentration (AC50) is 10 µM (active) in test [10]; 50 µM (active) and 11.2 µM (active) and 21.7 µM (active) in test [1]; 24.9 µM (active) and 50 µM (active) in test [2].

Consider `CCOC1Oc2ccc(OS(C)(=O)=O)cc2C1(C)C` (stereo unspecified), for which the outcome in test [1] and in [2] was inactive.

With `CC1(c2ccc(Oc3ccccc3)cc2)OC(=O)N(Nc2ccccc2)C1=O` (stereo unspecified), in test [1], the outcome was inactive. For the same compound, in test [2], the AC50 was 5.4 µM (active).

For `CCN(CC)C(=O)SCc1ccc(Cl)cc1`, in [1], the AC50 was 50 µM (active). Moreover, in test [2], the outcome was inactive.

`CC1(C)C(C=C(Cl)Cl)C1C(=O)OC(C#N)c1ccc(F)c(Oc2ccccc2)c1` (stereo unspecified): the concentration at half-maximal activity (AC50) in test [10] is 37.1 µM (active). Besides, the result in test [3] and in test [2] was inactive.

Take `N#Cc1c(Cl)c(Cl)c(Cl)c(C#N)c1Cl`: the result in test [1] and in test [2] was inactive.

Take `CCS(=O)(=O)c1cccnc1S(=O)(=O)NC(=O)Nc1nc(OC)cc(OC)n1`: the result in test [4], in [5], in [6], in test [7] and in test [8] was inactive.

Regarding `CC(C)(C)C(O)/C(=C\c1ccc(Cl)cc1Cl)n1cncn1` (stereo unspecified), the compound was classed as inactive in test [9], in test [10] and in test [3]. The results for the AC50 in test [1] and in [2] were 35.9 µM (active) and 50 µM (active), respectively.

Take `CCc1ccc(C(=O)NN(C(=O)c2cc(C)cc(C)c2)C(C)(C)C)cc1`: the result in [1] and in test [2] was inactive.

In the case of `ClC1C(Cl)C(Cl)C(Cl)C(Cl)C1Cl` (stereo unspecified), the outcome in test [1] and in test [2] was inactive.

For the compound `O=S(=O)(O)C(F)(F)C(F)(F)C(F)(F)C(F)(F)C(F)(F)C(F)(F)C(F)(F)C(F)(F)F`, the result in test [1] and in test [2] was inactive.

Consider `COP(=S)(OC)Oc1ccc(SC)c(C)c1`, for which the result in test [9], in [10], in [3], in [1] and in [2] was inactive.

With `O=S1OCC2C(CO1)C1(Cl)C(Cl)=C(Cl)C2(Cl)C1(Cl)Cl` (stereo unspecified), the compound was called inactive in test [10], in test [3] and in test [2]. Also, in [1], the AC50 was 50 µM (active).

Regarding `COP(=S)(OC)Oc1ccc([N+](=O)[O-])cc1`, the compound was called inactive in test [9], in test [10] and in [3].

Regarding `CCCN(CCC)c1c([N+](=O)[O-])cc(C(F)(F)F)cc1[N+](=O)[O-]`, the compound was called inactive in test [10], in test [1] and in test [2].

For the compound `CCC(C)(NC(=O)c1cc(Cl)c(C)c(Cl)c1)C(=O)CCl` (stereo unspecified), the half-maximal activity concentration (AC50) in [1] is 31.4 µM (active). In [2], the result was inactive.

Regarding `CCC(C)Nc1c([N+](=O)[O-])cc(C(C)(C)C)cc1[N+](=O)[O-]` (stereo unspecified), the result in test [1] and in [2] was inactive.

As for `CC(C)OC(=O)Nc1cccc(Cl)c1`, the outcome in test [1] and in test [2] was inactive.

Consider `Oc1cc(Cl)ccc1Oc1ccc(Cl)cc1Cl`, for which the outcome in test [9] was inactive. Further, the AC50 was 2.46 µM (active) in test [10] and 4.77 µM (active) in test [3].

Regarding `CCCN(CCOc1c(Cl)cc(Cl)cc1Cl)C(=O)n1ccnc1`, the result in [9], in test [10] and in [3] was inactive. Moreover, the AC50 in test [1] is 76.5 µM (active); in test [2] it was 50 µM (active).

`COc1nn(CSP(=S)(OC)OC)c(=O)s1`: the outcome in test [1] and in [2] was inactive.

`O=C(O)C(F)(F)C(F)(F)C(F)(F)C(F)(F)C(F)(F)C(F)(F)C(F)(F)F`: the result in test [10], in [3] and in test [1] was inactive.
